ChEMBL document CHEMBL1157539, “Thousands of chemical starting points for antimalarial lead identification” (Nature, 2010)

tested on: Plasmodium falciparum; experiment: GSK_TCMDC: Inhibition of Plasmodium falciparum 3D7 in whole red blood cells, using parasite LDH activity as an index of growth. Test compounds present at 2uM; format: functional

Row | Compound | Inhibition [%]
1 | COc1ccc(-c2cnc(N)c(-c3ccc(C(N)=O)cc3)c2)cc1OC | 96
2 | COc1cc(Cc2cnc(N)nc2N)ccc1OCc1ccc(NC(C)=O)cc1 | 98
3 | Cc1cc(N2CCCN(C)CC2)nc(Nc2ccc(Br)cc2)n1 | 94
4 | COC(=O)c1cccc(CNCc2cccc(-c3cccc(-c4nc5cccc(C)c5[nH]4)c3)c2)c1.O=C(O)C(F)(F)F | 100
5 | O=C(Nc1nccs1)c1cn(-c2ccccc2)nc1-c1ccc(Cl)s1 | 96
6 | Cc1cccc(OC(C)C(=O)Nc2cc(C(F)(F)F)ccc2N2CCOCC2)c1 (stereo not given) | 100
7 | O=C(NCc1cccc(OC(F)(F)F)c1)c1cnc2c(c1)nc(-c1c[nH]c(-c3ccccc3)n1)n2CCc1c[nH]cn1 | 99
8 | CCc1n[nH]c(C(=O)NC2CCN(CC3(c4ccc(OC)cc4)CCCCC3)CC2)c1C | 90
9 | CCC(C)(C)NC(=O)C(c1cccc(OC)c1)N(C(=O)CNC(=O)c1cccs1)c1ccc2c(c1)OCCO2 (stereo not given) | 100
10 | CC(C)COc1ccc(Cl)cc1Cc1ccc(-c2nc3c(F)cccc3[nH]2)o1 | 98
11 | COc1ccc(CNC2CCN(C)CC2)cc1-c1ccc(S(=O)(=O)NCCc2ccccn2)cc1.O=C(O)C(F)(F)F | 93
12 | CC(C)CNCc1ccc(-c2ccc(CNC3CCN(Cc4ccccc4)CC3)cc2)cc1.O=C(O)C(F)(F)F | 100
13 | O=C(C=Cc1ccc(Cl)c(Cl)c1)NC1CCN(CCc2ccccc2)CC1.O=C(O)C(F)(F)F | 97
14 | Cn1nc(-c2cccc(CN[C@@H]3CCc4ccc(O)cc43)c2)c2cnc(NCCCN3CCCC3)nc21 | 100
15 | O=C(Nc1cccc(-c2cccc(-c3nc4cc(F)ccc4[nH]3)c2)c1)c1ccncc1 | 92
16 | Cl.N#Cc1ccc2c(c1)CCN(CCC1CCC(NC(=O)/C=C/c3c[nH]c4ccc(F)cc34)CC1)CC2 (stereo not given) | 100
17 | Cc1cccc(C)c1OC(=O)CSc1nnc(-c2ccccc2O)o1 | 97
18 | N#Cc1ccc(-c2ccc(C(=O)NCCCCN3CCC(c4cn(CCO)c5ccccc45)CC3)cc2)cc1 | 93

Row | Compound | Inhibition [%]
19 | O=C(Nc1ccc(F)cc1)NC1CCN(c2ccnc3cc(Cl)ccc23)C1.O=C(O)C(F)(F)F (stereo not given) | 100
20 | CCC1CN2CCc3c([nH]c4ccccc34)[C@@H]2C[C@@H]1CC1NCCc2cc(OC)c(OC)cc21.Cl (stereo not given in full) | 100
21 | Cl.OC(c1cccc(OCc2ccccc2)c1)C1CN(CCc2ccccc2)CCC1(O)c1ccccc1 (stereo not given) | 98
22 | CN(C)c1ccc(CN2CCC(CNC(=O)c3cc(-c4ccccc4F)cs3)C2)cc1.O=C(O)C(F)(F)F (stereo not given) | 100
23 | CS(=O)(=O)O.O=[N+]([O-])c1ccc(CNCCCCCCNCc2ccc([N+](=O)[O-])c3ccccc23)c2ccccc12 | 100
24 | CCNc1cc(C(=O)N[C@@H](Cc2ccccc2)[C@H](O)CNC2CCC(C)(C)CC2)cc(N2CCCCS2(=O)=O)c1.Cl | 98
25 | Cc1ccc(F)cc1S(=O)(=O)NCC(C)c1ccc(NC(=O)Nc2cccc(F)c2)cc1 (stereo not given) | 95
26 | O=C(Nc1ccc(F)cc1F)NC1CCN(CCCCCNC(=O)C2CC2c2ccc(Cl)c(Cl)c2)CC1 (stereo not given) | 100
27 | CCNc1cc(C(=O)N[C@@H](Cc2ccccc2)[C@H](O)CNCCC(C)c2ccccc2)cc(N2CCCC2=O)c1.O=C(O)C(F)(F)F (stereo not given in full) | 99
28 | O=C(O)C(F)(F)F.O=c1ccc2ccc(F)c3c2n1CC3CN1CCC(NCc2cccc(-c3ccccc3F)c2)CC1 (stereo not given) | 100
29 | CN(C)c1ccc(-c2ccc(C(=O)NC3CCN(Cc4cccc(C(F)(F)F)c4)CC3)s2)cc1.O=C(O)C(F)(F)F | 96
30 | O=C(/C=C/c1ccc(Cl)c(Cl)c1)NCCCCN1CCCN(C(=O)Nc2cc(Cl)cc(Cl)c2)CC1 | 97
31 | Cc1cccc2nc(-c3ccc(-c4cccc(NC(=O)CCc5c[nH]cn5)c4)cc3)[nH]c12 | 100
32 | COC(=O)c1cc(/C(C)=N/Nc2nc3ccccc3[nH]2)ccc1O | 100
33 | CCCCCc1cc(OC(C)=O)c2c(c1)OC(C)(C)C=C2C1=CCN(Cc2ccccc2)CC1.O=C(O)/C=C/C(=O)O | 97
34 | COc1cc(C=Cc2ccc3ccccc3n2)cc(Br)c1OCC(=O)N(C)C | 99
35 | C=CCN1C(=O)c2[nH]nc(-c3cc(C)c(C)cc3O)c2C1c1cccc(Br)c1 (stereo not given) | 90
